The campaign covered roughly 410,000 compounds. About 1,200 (0.29%) were called active. Another 2% or so got no clear call; they are omitted. The sample holds actives, similar compounds and a random draw of the others, so the mix is not that of the screen. Values without a mark were called inactive. Calls come from the whole dose curve; as a rule, active = well fitted activation curve with a large enough effect; inconclusive = small, poorly fitted or top-dose-only effect; inactive = flat fitted curve, though single readings scatter.
Potency is the fitted concentration of half-maximal effect.

The assay is described as follows: qHTS of Nrf2 Activators. For activation: % of control where 0% means no effect. Note: nearly all actives have a fitted effect of over 65% in size. To be noted: AREc32 ARE-luciferase reporter (MCF7-derived line), luminescence, 24 h; series mostly up to 46.1 µM; activation: at the top concentration. An excerpt:
Many diseases have some form of oxidative stress injury and ties to inflammation, causing a host of problems for the patient. The antioxidant response element (ARE) plays an important role in alleviating the harmful effects of oxidative stress. The antioxidant response element (ARE) is a transcriptional regulatory element involved in the activation of genes coding for a number of antioxidant proteins and detoxifying enzymes. These enzymes work in concert to protect tissues from oxidative insults and chemical toxicities in human hepatocytes and immune cells. The protective effects of ARE activation are primarily triggered through Nrf2 (NF-E2-related factor) binding to and activating AREs. It is known that Nrf2 controls the production of over 250 antioxidant and detoxification proteins (Hu et al., 2006), thereby protecting tissues by increasing cellular antioxidant content and suppressing inflammatory signaling pathways. The transcription factor Nrf2 is a central link between oxidative chemicals, such as phenolic antioxidants and electrophilic compounds, and the activation of ARE. Nrf2 levels are constitutively low as a consequence of its interaction with Keap1, which targets its degradation (Zipper and Mulcahy, 2002). Electrophiles react with key cysteine residues in Keap1, releasing Nrf2 and allowing its translocation to the nucleus. Once within the nucleus, Nrf2 complexes with coactivators such as p300, and binds to the AREs to induce gene transcription of cytoprotective enzymes, resulting in the prevention of toxicity. Activation of Nrf2 protects tissues by increasing cellular antioxidant content and suppressing inflammatory signaling pathways. Identifying novel and potent Nrf2 activators by using the AREc32 cell line to detect ARE activation by small molecules will lead to the identification and development of probes to study protective pathways in multiple tissues. These specific probes are essential to study the ARE pathway, and eventually to determine whether this pathway does activate genes that could protect against a host of diseases, including cardiovascular diseases, obesity, diabetes, Alzheimer's, and Parkinson's disease.
This project's aim is to identify novel and potent Nrf2 activators by using the AREc32 cell line to detect ARE activation by small molecules, which will lead to the identification and development of probes to study the ARE pathway.
NIH Chemical Genomics Center [NCGC]
NIH Molecular Libraries Probe Centers Network [MLPCN]
Assay Submitter (PI): Curtis Klaassen, University of Kansas Medical Center
5 uL of 1000 cells/well of AREc32_Fluc cells are seeded into 1536-well plate in OPTI-MEM medium with 5% FBS. The plates are incubated overnight at 37 deg C with 5% CO2. Then through pin tool transfer, 23 nL of compounds are added to each well before a 24 hr incubation at 37 deg C with 5% CO2. After the addition of 2.5 uL of Steady-Glo. the plates are kept at RT for 30 min, before they are read on the ViewLux.
As to `CCn1nc(NC(=O)c2ccco2)c2cc3ccc(C)cc3nc21`, the “activation” value was 3.83%. `CC(C)n1c(O)c(N=Nc2ccccn2)c2ccccc21`: the Potency was 12.6 µM (active). In the case of `CC(C)(C)c1ccc(C(=O)N2CCC(c3nc(-c4ccc(S(=O)(=O)N5CCCC5)cc4)no3)CC2)cc1`, the “activation” value is -0.309%. With `COc1ccc(-n2c(=O)c3ccccc3n(Cc3ccccc3Cl)c2=O)cc1`, the “activation” value is -0.065%.

In the case of `Cc1ccc(NC(=O)CN2C(=O)C(c3ccc(F)cc3)=NC23CCCCCC3)c(C)c1`, the “activation” value is -0.548%. As for `Cc1ccccc1CNC(=O)CCCn1nc(C)c2sc3ccccc3c2c1=O`, the “activation” value is -0.165%. The same measure, in the same setting: the same measure for `Cc1ccc(-n2c3nc(=O)[nH]c(=O)c-3cc3c(Cl)cccc32)cc1`: 0.875%; for `CCc1ccc2oc(-c3ccc(C)c(NC(=O)/C=C/c4ccco4)c3)nc2c1`: 26.7%. On the same count and under the same terms, the same measure for `COc1cc2c(cc1NC(=O)COC(=O)/C=C/c1ccccc1)oc1ccccc12`: 4.04%.

Consider `N#Cc1ccc(C2N=C(c3ccccc3)NO2)cc1` (stereo unspecified), for which the “activation” value is 13.3%.

Turning to `N#CC(=C1SC=CS1)c1nc(-c2ccccc2)cs1`, the Potency was 7.08 µM (active).

Take `CCc1ccccc1NC(=O)c1ccc(F)c(S(=O)(=O)NC2CCCCCC2)c1`: the “activation” value is -1.4%. As to `O=C1/C(=C/c2cccs2)CCc2ccccc21`, the Potency is 11.2 µM (active).

For `O=C(Nc1cccc2cccnc12)c1cccc2c(Br)cccc12`, the “activation” value is -0.813%. On the same count and under the same terms, then `Cc1cccc(OCC(=O)N(Cc2ccc(C(C)C)cc2)Cc2ccco2)c1C`, with 1.44%; and `C/C=C/C(=O)Nc1nnc(C(C)C)s1`, with 5.58%; and `Cc1c(CNC(C)c2ccccc2)c(C(=O)O)c(C)n1Cc1c(F)cccc1Cl` (stereo unspecified), with 0.867%. Take `O=C(/C=C/c1cccc([N+](=O)[O-])c1)OCC(=O)N1CCOCC1`: the “activation” value was 14.8%. Still for that read-out and setting: the same measure for `Cc1ccc(CNC(=O)CSc2c3c(nc4cc(Cl)ccc24)CCCC3)cc1`: 26.8%. Take `Cc1ccc(NC(=O)c2oc3ccccc3c2C)c([N+](=O)[O-])c1`: the “activation” value is 2.17%. Still for that read-out and setting: then `COc1cccc(N=C2SC(C(=O)Nc3cccc(Cl)c3)CC(=O)N2C)c1` (stereo unspecified), with 4.5%. On to `COc1cccc(C(=O)NCc2ccc3c(c2)CCN3C(=O)c2ccncc2)c1`, for which the “activation” value is 1.13%. As for `S=c1[nH]nc(CSCc2ccc(Cl)cc2Cl)n1-c1ccccc1`, the “activation” value is 1.92%. The same measure, in the same setting: the same measure for `Cc1nc2ccc(S(=O)(=O)NC(C(=O)NCc3ccccc3Cl)C(C)C)cc2s1` (stereo unspecified): 0.669%. Regarding `O=C(/C=C/c1ccc2c(c1)OCCO2)c1ccc(O)cc1`, the Potency was 5.01 µM (active).

Consider `COc1ccc(-n2c(C)nc3c(cnn3-c3ccc(F)cc3)c2=O)cc1`, for which the “activation” value is 0.489%.

In the case of `Cc1cc(C(=O)N/N=C\C(Br)=C\c2ccccc2)c(C)o1`, the Potency was 20 µM (active). For `Cc1ccccc1CS(=O)(=O)CC1Nc2ccc(C(=O)NCc3ccc(Cl)cc3)cc2NC1=O` (stereo unspecified), the “activation” value was -0.238%. Still for that read-out and setting: then `COc1ccc(-n2ccnc(NCCc3ccc(Cl)cc3)c2=O)cc1OC`, with 3.86%.

In the case of `O=C(COc1ccccc1F)Nc1ccc(C(=O)OCc2cc(=O)n3nc(C4CC4)sc3n2)cc1`, the “activation” value is 0.695%. For `Fc1ccc(C(Nc2ccc(Cl)c(C(F)(F)F)c2)c2nnc(-c3ccccc3)o2)cc1` (stereo unspecified), the “activation” value was 6.99%. For `COc1ccc(-c2nc3c4ccccc4n(CC(=O)Nc4ccc(C(C)=O)cc4)c(=O)n3n2)cc1`, the “activation” value is -0.364%. Take `FC(F)(F)c1cc(Nc2nc3ccccc3c3nncn23)ccc1Cl`: the “activation” value is -0.119%. Take `O=C(CSc1c2c(nc3ccc(Cl)cc13)CCCC2)NCc1ccco1`: the Potency was 11.2 µM (active). With `N#CC(=C1CCCC1)c1nc(-c2ccc(Cl)cc2)cs1`, the “activation” value is 2.56%.

Consider `O=C(COC(=O)/C=C/c1nc2ccccc2s1)Nc1ccccc1Oc1ccccc1`, for which the “activation” value is 13.2%. On the same count and under the same terms, then `COc1ccc(Cl)cc1NC(=O)CSc1nc(=O)[nH]c2c1CCCC2`, with 0.708%. Same read-out and setting: the same measure for `Cc1ccc(C)c(N2CCN(C(c3ccccc3)c3nnc(-c4ccccc4)o3)CC2)c1` (stereo unspecified): 3.85%. The same measure, in the same setting: the same measure for `CCOc1ccccc1C(=O)NC1(C(F)(F)F)C(=O)Nc2c1c(=O)[nH]c(=O)n2-c1ccc(F)cc1` (stereo unspecified): -0.547%; for `O=S(=O)(c1ccc(Cl)cc1)c1nnn2c1nc(NC1CCCC1)c1sccc12`: -0.774%. Regarding `COc1ccc(S(=O)(=O)c2c(Nc3cccc(Cl)c3)sc(C(=O)c3ccccc3)c2N)cc1`, the “activation” value is 5.95%. Regarding `CCSc1nnc(-c2cc3c(s2)-c2ccccc2CC3)o1`, the Potency is 12.6 µM (active).

Regarding `CCOC(=O)c1c(NC(C)=O)c2c3c(sc2n1Cc1c(C)cc(C)cc1C)CCCC3`, the “activation” value was 7.04%. Take `Cc1ccnc(NC(=O)c2ccco2)n1`: the Potency was 12.6 µM (active). `Cc1ccc(NC2=C(Cl)C(=O)OC2OC(=O)c2ccccc2C)cc1` (stereo unspecified): the activation was 0.434% [at 9.22 µM]. As to `COc1ccc(C(=O)Nc2onc3c2CCCC3)cc1`, the “activation” value was -0.816%. Same read-out and setting: the same measure for `O/N=C(\c1ccc2c(c1)OCCO2)C1CCCCC1`: -0.368%; for `CC(Nc1ccc(-c2nc(-c3ccco3)no2)cc1[N+](=O)[O-])c1ccccc1` (stereo unspecified): 28.3%. `CCOc1cc(NC(=O)CCl)c(OCC)cc1NC(C)=O`: the Potency was 14.1 µM (active). Consider `Cc1csc2nc(COc3ccc(NC(=O)COc4ccccc4)cc3)cc(=O)n12`, for which the “activation” value was -0.0829%. On the same count and under the same terms, the same measure for `Cc1ccc2cccc(NC(=O)c3cccc4ccccc34)c2n1`: 4.65%.

These data come from PubChem BioAssay AID624171 (National Center for Advancing Translational Sciences (NCATS), 2012).
